Test [1] in a line: CCTE_Mundy_HCI_Cortical_Synap_Neur_Matur_NeuriteLength: CCTE's Synaptogenesis and Neurite Maturation Assay in rat cortical cells for Neurite Length, Mundy Lab (AID 2284214). The method, boiled down: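 Read-out: high-content imaging of MAP2-labelled neurites, with synaptophysin and Hoechst co-stain, in rat cortical cultures fixed at DIV 12. Activity fitted in positive direction relative to DMSO baseline.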

Test [2] is described as follows: CCTE_Mundy_HCI_Cortical_Synap_Neur_Matur_NeuriteSpotCountPerNeuron: CCTE's Synaptogenesis and Neurite Maturation Assay in rat cortical cells for Neurite Spot Count per Neuron Count, Mundy Lab (AID 2284215). Summed up: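 Rat primary cortical cells received AraC at DIV 5, then chemicals with a media change at DIV 7, and were fixed at DIV 12. Synaptophysin puncta on MAP2-stained neurites per neuron were counted by high-content imaging, fitted relative to DMSO.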

Test [3] is described as follows: CCTE_Mundy_HCI_Cortical_Synap_Neur_Matur_SynapseCount: CCTE's Synaptogenesis and Neurite Maturation Assay in rat cortical cells for Synapse Count, Mundy Lab (AID 2284218). The method, boiled down:
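Read-out: synapse number per neuron, automated high-content imaging of fixed cells immunostained for MAP2 and synaptophysin plus Hoechst nuclei. Rat primary cortical cultures, AraC at DIV 5, chemical dosing DIV 7–12. Positive-direction fit relative to DMSO.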

Test [4] can be described thus: CCTE_Mundy_HCI_Cortical_Synap_Neur_Matur_NeuriteCount: CCTE's Synaptogenesis and Neurite Maturation Assay in rat cortical cells for Neurite Count, Mundy Lab (AID 2284222).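 As to outcome: exposure from day 7 to day 12 in vitro with readout at day 12.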 The method, boiled down: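 Rat cortical neurons, 96-well; AraC DIV 5; chemical + media change DIV 7; end DIV 12. Fix PFA/Hoechst, anti-MAP2 + anti-synaptophysin IF. HCI neurite count vs DMSO baseline.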

A short description of test [5]: CCTE_Mundy_HCI_Cortical_Synap_Neur_Matur_CellBodySpotCount: CCTE's Synaptogenesis and Neurite Maturation Assay in rat cortical cells for Cell Body Spot Count, Mundy Lab (AID 2284223). The method, boiled down:
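Rat primary cortical cultures received AraC at DIV 5 to arrest glia, were dosed with chemical at DIV 7 with media change, and were fixed at DIV 12 (288.33 h). Synaptophysin puncta on MAP2-positive cell bodies per neuron were counted by high-content imaging versus DMSO.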

The nature of test [6]: CCTE_Mundy_HCI_hNP1_Pro_ResponderAvgInten: CCTE's Proliferation Assay in human neuroprogenitor cells, Mundy Lab (AID 2284224; active = hit-call score of the fitted dose curve at least 0.9, where 1 is the maximum;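 also: human neural progenitor cells hNP1 derived from WA09 embryonic stem cells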). The method, boiled down:
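Proliferation was scored as BrdU labelling intensity in human neural progenitors derived from WA09 embryonic cells, measured 26.25 hours after chemical dosing. Activity was fitted relative to DMSO.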

Test [7] in a line: TAMU_PeakParms_SingleDonor1434_Chronotropy: Texas A&M University (TAMU) 1.5-hr Human Induced Pluripotent Stem Cell (iPSC)-derived Cardiomyocytes Calcium (Ca+2) Flux Assay for Cardiotoxicity: Chronotropy (changes in peak frequency) (AID 2284217). Conditions: actives raise or lower the signal. Summed up:
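Beat rate, as mean Ca2+-flux peak frequency, was read from donor 1434 iPSC cardiomyocytes 90 min after exposure to 0.2–100 uM test chemical (0.5% DMSO). Wells that stopped beating were excluded; EC05 from bidirectional DMSO-referenced fitting.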

Test [8] can be described thus: BSK_BT_PBMCCytotoxicity: PBMC Cytotoxicity Assessment in the BioMAP Diversity Plus: BT Assay (AID 2284225). Particulars: primary human B cells with PBMC. The method, then: BSK_BT is a cell-based, multiplexed-readout assay that uses B cell and peripheral blood mononuclear cells, a human vascular primary cell co-culture, with measurements taken at 24 hours after chemical dosing in a microplate: 96-well plate.BSK_BT_PBMCCytotoxicity is an assay component measured in the BSK_BT assay. It measures dehydrogenase activity, a form of viability reporter, as detected with fluorescence intensity signals by Alamar Blue Reduction technology.Data from the assay component BSK_BT_PBMCCytotoxicity was analyzed at the endpoint, BSK_BT_PBMCCytotoxicity, in the positive analysis fitting direction relative to DMSO as the negative control and baseline of activity. Using a type of viability reporter, gain or loss-of-signal activity can be used to understand cellular changes in viability. To generalize the intended target to other relatable targets, this assay endpoint is annotated to the 'cell cycle' intended target family, where the subfamily is 'cytotoxicity'.
The levels of cell surface (or secreted, indicated by the prefix "s") biomarker endpoints were measured by ELISA. Overt cytotoxicity to cells in confluent adherent cultures (all systems other than the BT system) was assessed by measuring total protein levels using sulforhodamine B (SRB) staining in parallel cultures at the time of biomarker measurements, indicated as SRB endpoints. For proliferation assays for adherent cell types, individual cell types are cultured at sub-confluence and relative cell numbers quantified by SRB staining at time points optimized for each system (48 h: 3C and CASM3C systems; 72 h: BT and HDF3CGF systems; 96 h: SAg system). SRB was performed by staining cells with 0.1% SRB after fixation with 10% TCA and reading wells at 560 nm.Viability and proliferation of PBMC (T cells) was quantified by Alamar Blue reduction for the SAg and BT systems. For PBMC viability (referred to as PBMC Cytotoxicity within the assay endpoint names), cells were plated (75,000/well in a 96-well plate) and then chemical samples added for 1 h before addition of activators, SEB and TSST-1 (20 ng/mL final concentration each). Cells were incubated for 90 h. Then, Alamar Blue (20 uL/well) (Invitrogen, Cat DAL1100) was added for 6 h, and the plates were read with a fluorescence microplate reader at 546/580 nm (excitation/emission). For PBMC proliferation, cells were plated and activated as above but incubated for only 16 h prior to addition of Alamar Blue. Plates were read after 6 h.

Test [9] in a line: CCTE_Mundy_HCI_hN2_NOG_NeuriteLength: CCTE's Neurite Outgrowth Assay in human hN2 cells for Neurite Length, Mundy Lab (AID 2284220; active = hit-call score of the fitted dose curve at least 0.9, where 1 is the maximum). On the procedure: CCTE_Mundy_HCI_hN2_NOG is a multiplexed, cell-based-readout assay that uses immature neurons derived from hNP1 neuroprogenitor cells with measurements taken at 50.33 hours after chemical dosing in a microplate: 96-well plate.CCTE_Mundy_HCI_hN2_NOG_NeuriteLength is one of four components of the CCTE_Mundy_HCI_hN2_NOG assay. It measures neurite outgrowth related to neurite length using High Content Imaging of fluorescently labelled markers.[…] Using a type of morphology reporter, loss -of-signal activity can be used to understand developmental effects.
Exposure starts 2 hours post-plating by adding 10 ul of the working solution to 90 ul of media in the wells for a 1/10 dilution. Forty-eight hours after chemical treatment cells are fixed by direct addition of 100 ul of warm (37C) Dulbecco's phosphate buffered saline (DPBS) fixative solution containing 8% paraformaldehyde, 8% sucrose, and 0.1% of 3 mg/ml Hoechst 33342 into each well. Primary antibodies are prepared by dilution in Immunocytochemical Staining Buffer (ISB), 10X Dulbecco's PBS, 0.1% Saponin, 5% Bovine Serum Albumin, 0.5% NaN3 (Sodium Azide) and betaIII-tubulin (rabbit anti-betaIII-tubulin, 1:800) followed by Alexa Fluor-488 secondary (1:500) to label neuronal cell bodies and neurites. A Cellomics ArrayScan VTi HCS Reader is used for automated image acquisition and analysis of neurite outgrowth.

Test [10] in a line: CCTE_Mundy_HCI_hN2_NOG_NeuronCount: CCTE's Neurite Outgrowth Assay in human hN2 cells for Neuron Count, Mundy Lab (AID 2284221; active = hit-call score of the fitted dose curve at least 0.9, where 1 is the maximum). The method, boiled down:
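Read-out is the number of betaIII-tubulin-positive neurons imaged by automated high-content analysis, with DMSO as negative control.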

We go through 16 compounds from PubChem BioAssay (EPA / NIEHS).

Usually AC50 stands for the concentration at which the activity in the assay is half-maximal.

Each structure is given as a SMILES string. “And” between values parts separate entries of the source, which are not always exact repeats. Equal entries are not always repeated. Results filed as inconclusive are left out. Where a structure was tested more than once in an assay, its records may differ in their call. The source made the active and inactive calls. The calls were made as follows, unless noted: active = hit-call score of the fitted dose curve at least 0.9, where 1 is the maximum; inactive = score below 0.9.

In the case of `CCC(C)(C)C(=O)OC1=C(c2ccc(Cl)cc2Cl)C(=O)OC12CCCCC2`, the result in test [1], in test [2], in test [3], in test [4], in test [5] and in test [6] was inactive.
Consider `CC1(C)C(C=C(Cl)Cl)C1C(=O)OC(C#N)c1ccc(F)c(Oc2ccccc2)c1` (centres undefined), for which the AC50 in test [1] was 33.1 µM (active) and 2.98 µM (active); in test [2] it was 72 µM (active) and 15 µM (active); in test [3], 77.9 µM (active); in test [4], 73.6 µM (active); in [5], 87.1 µM (active). Further, the compound was called inactive in [3], in test [4], in [5] and in [6].
Take `CNC(=O)CSP(=S)(OC)OC`: the AC50 in test [1], in [2], in [3] and in [4] was 50 µM (active) throughout. Further, the result in test [1], in test [2], in test [3], in test [4], in [5] and in test [6] was inactive.
Consider `O=S1OCC2C(CO1)C1(Cl)C(Cl)=C(Cl)C2(Cl)C1(Cl)Cl` (centres undefined), for which the half-maximal activity concentration (AC50) in test [2] is 15 µM (active); in [7], 4.73 µM (active); in test [3], 19.6 µM (active); in test [5] it was 23.4 µM (active); in test [6], 23 µM (active). Moreover, in test [4], the result was inactive.
As for `CC1(c2ccc(Oc3ccccc3)cc2)OC(=O)N(Nc2ccccc2)C1=O` (centres undefined), the AC50 was 44.1 µM (active) in [1]; 24.1 µM (active) in test [2]; 40 µM (active) in test [3]; 59 µM (active) in [4]; 79.9 µM (active) in [5]. For the same compound, the compound was classed as inactive in test [6].
Consider `O=S(=O)(O)C(F)(F)C(F)(F)C(F)(F)C(F)(F)C(F)(F)C(F)(F)C(F)(F)C(F)(F)F`, for which the call in test [1], in test [2], in [3], in test [4], in test [5] and in [8] was inactive. Also, the AC50 in [8] was 24 µM (active) and 33.9 µM (active).
Take `COP(=S)(OC)Oc1ccc([N+](=O)[O-])cc1`: the AC50 in test [1] and in [2] was 15 µM (active) in each case. The result in test [3], in test [4] and in test [5] was inactive.
With `CCOCN(C(=O)CCl)c1c(C)cccc1CC`, in test [7], the AC50 is 4.73 µM (active).
`O=C(O)COc1ccc(Cl)cc1Cl`: the outcome in test [1], in test [2], in [3], in test [4] and in test [6] was inactive.
For the compound `O=C(O)C(F)(F)C(F)(F)C(F)(F)C(F)(F)C(F)(F)C(F)(F)C(F)(F)F`, the compound was called inactive in [1], in test [2], in test [3], in test [4], in test [5] and in test [6]. Also, in test [8], the result was inactive. Moreover, the AC50 in test [8] was 30 µM (active).
As for `CC(C)N(C(=O)COc1nnc(C(F)(F)F)s1)c1ccc(F)cc1`, the call in test [1], in [2], in test [3], in test [4], in [5] and in test [6] was inactive.
As to `CN1CSC(=S)N(C)C1`, the outcome in test [7] was inactive.
Take `O=[N+]([O-])/N=C1\NCCN1Cc1ccc(Cl)nc1`: the result in [1], in test [2], in test [3], in [4], in test [5] and in test [6] was inactive.
In the case of `COP(=O)(OC)OC=C(Cl)Cl`, the compound was called inactive in [1], in test [2], in test [3], in test [9], in test [4] and in test [5]. Further, the result in test [6] was inactive. Besides, the values for the half-maximal activity concentration (AC50) in test [2], in test [3] and in test [10] were 49 µM (active), 9.71 µM (active) and 0.355 µM (active), respectively.
As for `CC[C@H](C)[C@H]1O[C@]2(C=C[C@@H]1C)C[C@@H]1C[C@@H](C/C=C(\C)[C@@H](O[C@H]3C[C@H](OC)[C@@H](O[C@H]4C[C@H](OC)[C@@H](O)[C@H](C)O4)[C@H](C)O3)[C@@H](C)/C=C/C=C3\CO[C@@H]4[C@H](O)C(C)=C[C@@H](C(=O)O1)[C@]34O)O2` (tested in a mixture with another compound), the concentration at half-maximal activity (AC50) is 1.08 µM (active) in test [1]; 1.19 µM (active) in test [2]; 1.41 µM (active) in test [3]; 1.59 µM (active) in test [4]; 1.75 µM (active) in [5]; 1.45 µM (active) in test [6].
Take `ClC1C(Cl)C(Cl)C(Cl)C(Cl)C1Cl` (centres undefined): the AC50 in test [7] is 11.5 µM (active). In [8], the outcome was inactive.
